PubChem BioAssay (NCATS)
Where “and” joins values, the source holds several entries; their conditions need not be identical. Identical values can stand only once. Records with an inconclusive call do not appear. Calls of active or inactive are those of the source. Calls follow the shape of the dose curve; as a rule, active = well fitted curve in the direction sought with a large enough effect; inconclusive = small, poorly fitted or top-dose-only effect, or another doubt; inactive = no such curve, though single readings can be large; an effect the other way counts as inactive or inconclusive.

Experiments:
[1] = qHTS of pediatric cancer cell lines to identify multiple opportunities for drug repurposing: Primary screen for SJ-GBM2 cells (AID 1347091); also: potency is read from the fitted curve at half-maximal effect
Procedure, shortened: (§1)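 Eight- or eleven-point concentration series, 48 h treatment at 37 degrees C in growth media; readout CellTiter-Glo luminescence. Potency and efficacy were taken from the concentration-response curves.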

[2] = qHTS of pediatric cancer cell lines to identify multiple opportunities for drug repurposing: Primary screen for A673 cells (AID 1347092); also: nearly all actives have a fitted effect of over 45% in size; also: potency is read from the fitted curve at half-maximal effect
Procedure, shortened: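 Titration-based qHTS on A673 cells: MIPE compounds spanned 11 points (0.78 nM to 46 µM final), NPC compounds 8 points (0.59 nM to 46 µM final). Viability after 48 h was measured by ATP luminescence.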

[3] = qHTS of pediatric cancer cell lines to identify multiple opportunities for drug repurposing: Primary screen for SK-N-MC cells (AID 1347093); also: potency is read from the fitted curve at half-maximal effect
Procedure, shortened: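 Metabolically active cells were quantified by ATP-dependent luminescence (CellTiter-Glo, 15 min at room temperature) following 48 h treatment. Cells had been plated at 500-1,000 per well and settled for 5 h beforehand.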

[4] = qHTS of pediatric cancer cell lines to identify multiple opportunities for drug repurposing: Primary screen for NB-EBc1 cells (AID 1347095); also: potency is read from the fitted curve at half-maximal effect
Procedure, shortened: (§2)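 500-1,000 cells/well; 5 h pre-incubation 37 °C/5% CO2; compound pinned; 48 h; CellTiter-Glo, 15 min RT; luminescence. MIPE 11-pt from 0.78 nM, NPC 8-pt from 0.59 nM final. Bortezomib 2.3 µM final as positive control.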

[5] = qHTS of pediatric cancer cell lines to identify multiple opportunities for drug repurposing: Primary screen for BT-37 cells (AID 1347094); also: potency is read from the fitted curve at half-maximal effect
Procedure, shortened: as §2

[6] = qHTS of pediatric cancer cell lines to identify multiple opportunities for drug repurposing: Primary screen for TC32 cells (AID 1347089); also: nearly all actives have a fitted effect of over 60% in size
Procedure, shortened: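 A viability screen of TC32 cells was run over 48 h, with primary MIPE doses spanning 0.78 nM–46 µM and NPC doses 0.59 nM–46 µM. ATP luminescence (CellTiter-Glo) served as the read-out.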

[7] = qHTS of pediatric cancer cell lines to identify multiple opportunities for drug repurposing: Primary screen for DAOY cells (AID 1347090); also: potency is read from the fitted curve at half-maximal effect; nearly all actives have a fitted effect of over 55% in size
Procedure, shortened: as §1

Measured: Potency

COc1ccc2cc3[n+](cc2c1OC)CCc1cc2c(cc1-3)OCO2
inactive: [1]
active: [2] 2.11 µM and 2.35 µM | [3] 8.41 µM and 18.7 µM

CCCCCCNC(=O)n1cc(F)c(=O)[nH]c1=O
inactive: [1]
active: [3] 16.6 µM | [4] 2.99 µM and 4.18 µM

C[C@@H](NCCCc1cccc(C(F)(F)F)c1)c1cccc2ccccc12
inactive: [1] | [2] | [5] | [4]

CC1=NN(c2ccccc2)C(=O)C1
inactive: [6] | [1] | [2] | [3] | [5] | [4]

Oc1c(Cl)cc(Cl)c2cccnc12
active: [7] 4.22 µM and 9.35 µM | [1] 8.41 µM and 11.8 µM | [2] 2.66 µM and 9.35 µM | [3] 4.73 µM and 9.35 µM | [5] 24.6 µM and 27.3 µM | [4] 2.99 µM and 7.43 µM

O=P(O)(O)C(O)(Cc1cccnc1)P(=O)(O)O
inactive: [6] | [1] | [2] | [3] | [5] | [4]

CN1CCCC(n2nc(Cc3ccc(Cl)cc3)c3ccccc3c2=O)CC1 (centres undefined)
active: [1] 1.32 µM | [2] 0.935 µM | [3] 0.833 µM | [5] 2.43 µM | [4] 1.18 µM

Clc1ccccc1CN1CCc2sccc2C1
inactive: [6] | [4]
active: [5] 1.53 µM

CCC(C)(C)c1ccc(CC(C)CN2C[C@@H](C)O[C@@H](C)C2)cc1 (some centres undefined)
inactive: [6] | [1] | [5] | [4]

COc1nc(N)nc2c1ncn2[C@@H]1O[C@H](CO)[C@@H](O)[C@@H]1O
inactive: [6] | [1] | [2] | [3] | [5] | [4]

COc1ccc(-c2ccc3cc(C(=O)O)ccc3c2)cc1C12CC3CC(CC(C3)C1)C2
inactive: [6] | [2] | [5]
active: [1] 1.87 µM | [3] 668 nM and 1.05 µM | [4] 2.35 µM

COc1cc2c(Nc3ccc(Br)cc3F)ncnc2cc1OCC1CCN(C)CC1
inactive: [6] | [1] | [4]

CC(C)(Sc1cc(C(C)(C)C)c(O)c(C(C)(C)C)c1)Sc1cc(C(C)(C)C)c(O)c(C(C)(C)C)c1
inactive: [6] | [1] | [5] | [4]

NCCCC(O)(P(=O)(O)O)P(=O)(O)O
inactive: [6] | [1] | [2] | [3] | [5] | [4]

COc1cnc(NS(=O)(=O)c2ccc(N)cc2)nc1
inactive: [6] | [1] | [5] | [4]

O=NN(CCCl)C(=O)NC1CCCCC1
inactive: [6] | [1] | [2] | [3] | [5] | [4]

Cc1c(-c2ccc(O)cc2)n(Cc2ccc(OCCN3CCCCCC3)cc2)c2ccc(O)cc12
inactive: [6] | [1] | [2] | [5]

O=C(O)CCn1c2c(c3ccccc31)C[C@H](NS(=O)(=O)c1ccc(F)cc1)CC2
inactive: [6] | [1] | [2] | [3] | [5] | [4]

O=C(O)c1ccc(-n2nc(-c3ccccc3O)nc2-c2ccccc2O)cc1
active: [1] 20.9 µM | [5] 24.6 µM | [4] 8.33 µM

CC(=O)[C@H]1CC[C@H]2[C@@H]3CC=C4C[C@@H](O)CC[C@]4(C)[C@H]3CC[C@]12C
inactive: [6] | [1] | [2] | [3] | [5] | [4]

CCCc1cc(C(N)=S)ccn1
inactive: [6] | [1] | [2] | [3] | [5] | [4]

O=c1cc(O)c(Cl)c[nH]1
inactive: [6] | [1] | [5] | [4]

CC(=O)CC(c1ccccc1)c1c(O)c2ccccc2oc1=O (centres undefined)
inactive: [6] | [1] | [2] | [5] | [4]

CC[C@H](C)C(=O)O[C@H]1C[C@@H](C)C=C2C=C[C@H](C)[C@H](CC[C@@H]3C[C@@H](O)CC(=O)O3)[C@H]21
active: [1] 9.44 µM and 13.2 µM
inactive: [6] | [3]

S=P(N1CC1)(N1CC1)N1CC1
active: [2] 23.5 µM | [3] 3.72 µM | [4] 1.05 µM
inactive: [6] | [1]

CCOC(=O)c1ccc(C#Cc2ccc3c(c2)C(C)(C)CCS3)nc1
active: [2] 23.5 µM | [3] 18.7 µM
inactive: [6] | [1] | [5] | [4]

O=C(O)c1cn(C2CC2)c2cc(N3CCNCC3)c(F)cc2c1=O
inactive: [6] | [1] | [2] | [3] | [5] | [4]
